The entries come from a sample that favours hits as a whole.
DT40 TDP1 CPT = qHTS for Inhibitors of human tyrosyl-DNA phosphodiesterase 1 (TDP1): qHTS in cells in presence of CPT; Potency, µM (series often up to 46.2 µM), inactives show at the highest dose activity change, negative = growth inhibition, actives largely listed as inhibitors; chicken DT40 Tdp1-/-;hTDP1 cells + 20 nM CPT, ATP luminescence, 48 h; hit rate 12% among 420,000; note: potency is the fitted concentration of half-maximal effect; nearly all actives have a fitted effect of over 55% in size
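Chicken DT40 Tdp1-/- cells stably complemented with human TDP1 were seeded at 400 cells/well in medium containing 20 nM camptothecin, exposed to pin-transferred compounds, and grown at 37 °C for at least 48 hr. Viability was read as ATP luminescence.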
IL-1B inflam inh = qHTS for Inhibitors of Inflammasome Signaling: IL-1-beta AlphaLISA Primary Screen | hit rate 4.7% among 360,000 | activity change, % at 57.5 µM | THP-1 LPS/ATP IL-1B secretion, AlphaLISA, 16 h; active compounds read low; in the data active = activity change below about -50%; inconclusive = mostly about -30% to -49%
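Secreted IL-1B measured by AlphaLISA bead assay after 16 h compound exposure of THP-1 cells; compounds (final up to 57.5 uM) added 1 h before LPS (250 ng/mL) and ATP (1.25 mM) stimulation; lower signal means less secretion.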
12-LOX inh = Primary qHTS assay for inhibitors of human arachidonate 12S-lipoxygenase (ALOX12): Round 2; hit rate 1.1% among 580,000; Potency, µM (series often up to 108 µM), without a hit: top-dose activity change, negative = inhibition, usual class: inhibitors; Polyunsaturated fatty acid lipoxygenase ALOX12 (Homo sapiens), P18054; purified 12hLO, xylenol orange hydroperoxide absorbance; note: potency is the fitted concentration of half-maximal effect
Target sequence (P18054 whole entry, looked up): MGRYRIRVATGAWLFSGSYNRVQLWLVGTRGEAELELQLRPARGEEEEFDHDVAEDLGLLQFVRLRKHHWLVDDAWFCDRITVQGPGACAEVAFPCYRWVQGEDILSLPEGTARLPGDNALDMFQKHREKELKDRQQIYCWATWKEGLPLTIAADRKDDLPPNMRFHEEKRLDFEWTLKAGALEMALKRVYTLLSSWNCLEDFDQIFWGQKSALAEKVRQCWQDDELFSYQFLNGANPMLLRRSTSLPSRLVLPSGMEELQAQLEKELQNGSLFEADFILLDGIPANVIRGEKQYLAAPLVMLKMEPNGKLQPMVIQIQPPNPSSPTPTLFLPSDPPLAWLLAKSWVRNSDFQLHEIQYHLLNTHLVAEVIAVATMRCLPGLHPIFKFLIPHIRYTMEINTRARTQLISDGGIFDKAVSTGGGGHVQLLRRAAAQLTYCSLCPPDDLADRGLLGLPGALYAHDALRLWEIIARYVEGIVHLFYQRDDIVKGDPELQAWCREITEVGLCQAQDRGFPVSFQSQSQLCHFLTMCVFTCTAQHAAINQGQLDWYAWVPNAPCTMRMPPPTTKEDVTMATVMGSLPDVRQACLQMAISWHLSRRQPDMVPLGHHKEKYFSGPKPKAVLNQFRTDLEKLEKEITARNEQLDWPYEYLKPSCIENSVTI
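Purified human 12hLO at 150 nM in 25 mM Hepes, 0.01% Triton X-100, pH 7.0, preincubated 15 min at room temperature with compound. Reaction started with 40 uM arachidonic acid, 30 min at room temperature. Hydroperoxide measured by Fe-xylenol orange, 573/405 nm absorbance ratio.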
HT1080-NT tox = qHTS for induction of synthetic lethality in tumor cells producing 2HG: qHTS for the HT-1080-NT fibrosarcoma cell line; HT-1080-NT fibrosarcoma viability, CellTiter-Glo ATP luminescence, 48 h; Potency, µM (doses to about 46.1 µM), for the others: at the highest dose activity, negative = less viability, hits mostly cytotoxic; hit rate 1.6% among 360,000; AID 686970, 2013;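 note: NT is the 2HG producing partner of a matched IDH1 knockdown line; potency is the fitted concentration of half-maximal effect; 0% = DMSO-treated cells and -100% = media-only wells without cells; nearly all actives have a fitted effect of over 55% in size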
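750 cells/well, RPMI + 5% FBS; 2 h settle, compound pin-transfer, 48 h at 37 degrees C. CellTiter-Glo 10 min RT, luminescence. Normalized to DMSO and media-only wells.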
HT1080 IDH1KD tx = qHTS for induction of synthetic lethality in tumor cells producing 2HG: qHTS for the HT-1080-IDH1KD cell line. Potency, µM (titrated, usually from 46.1 µM), without a hit: top-dose activity, negative = toxicity, most hits filed as cytotoxic. HT-1080 IDH1 knockdown viability, ATP luminescence, 48 h. hit rate 2% among 360,000;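 note: potency is the fitted concentration of half-maximal effect; 0% = DMSO wells and -100% = cell-free medium wells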
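In this qHTS, HT-1080 cells depleted of IDH1 are exposed for 48 h at 37 °C to compound titrations. Toxicity is scored from CellTiter-Glo luminescence, with DMSO as full viability and medium alone as none.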
DT40 TDP1 no CPT = qHTS for Inhibitors of human tyrosyl-DNA phosphodiesterase 1 (TDP1): qHTS in cells in absence of CPT; DT40 Tdp1-/- hTDP1 cells, no CPT, ATP luminescence, 48 h; Potency, µM (doses to about 46.2 µM), for the others: top-dose activity change, negative = growth inhibition, hits mostly inhibitors; hit rate 15% among 420,000; note: potency is the fitted concentration of half-maximal effect; nearly all actives have a fitted effect of over 55% in size
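Compound effects on proliferation are scored in DT40 Tdp1-/-;hTDP1 cells in the absence of CPT. ATP levels (CellTiter-Glo luminescence) are recorded after a ≥48 hr, 37 °C incubation.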
* = called active by the depositor; [ ] = another dose, or the depositor's remark. Unless noted, calls come from the whole dose curve; as a rule, active = well fitted curve in the direction sought with a large enough effect; inconclusive = small, poorly fitted or top-dose-only effect, or another doubt; inactive = no such curve, though single readings can be large; an effect the other way counts as inactive or inconclusive. Unless noted, % is set by controls: 0 for no effect and ±100 for the full control effect.

What do the screens show for `NC(=S)N/N=C\c1ccccc1OCc1ccccc1`?
DT40 TDP1 CPT: 29µM*; IL-1B inflam inh: -5; 12-LOX inh: inconclusive; HT1080-NT tox: 0%; HT1080 IDH1KD tx: -10%; DT40 TDP1 no CPT: inconclusive

How did CCc1ccc(-c2nc3c(c(SCc4ccccc4)n2)Cc2c(CO)cnc(C)c2O3)cc1 do in these assays?
DT40 TDP1 CPT: 0%; 12-LOX inh: -3%; DT40 TDP1 no CPT: -17%

Results for O=C(CSc1nc2ccc(Cl)cc2[nH]1)N1N=C(c2cccs2)CC1c1ccco1 (configuration not stated) ?
12-LOX inh: 18µM*

Results for O=C(COC(=O)Cc1n[nH]c(=O)c2ccccc12)NC(=O)NC1CCCC1 ?
12-LOX inh: 3%

What do the screens show for `COc1ccccc1/C=C/C(=O)C12CC3CC(CC(C3)C1)C2`?
12-LOX inh: 13%

Results for COc1ccc(-c2oc3ccc(-c4ccc(OC)nc4)cc3c2-c2ccc(OC)cc2)cc1 ?
DT40 TDP1 CPT: inconclusive; IL-1B inflam inh: -7; 12-LOX inh: 17%; HT1080-NT tox: 6%; HT1080 IDH1KD tx: 3%; DT40 TDP1 no CPT: 15µM*

What do the screens show for `Cc1cc2c(NCCc3ccccc3)ncnc2s1`?
DT40 TDP1 CPT: 1.6µM*; IL-1B inflam inh: -70*; 12-LOX inh: inconclusive; HT1080-NT tox: -23%; HT1080 IDH1KD tx: inconclusive; DT40 TDP1 no CPT: 1µM*

Results for CCNS(=O)(=O)c1ccc(C)c(C(=O)NCC(O)c2cccc(Cl)c2)c1 (configuration not stated) ?
12-LOX inh: 6%

Results for COc1ccccc1CN(C)C(=O)c1cccc(S(=O)(=O)N2CCN(Cc3ccccc3)CC2)c1 ?
DT40 TDP1 CPT: inconclusive; IL-1B inflam inh: -54*; 12-LOX inh: 12%; HT1080-NT tox: 5%; HT1080 IDH1KD tx: 9%; DT40 TDP1 no CPT: inconclusive

Results for CCOC(=O)C1=C(C)NC(C)=C(C(=O)OCC)C1C(=O)OCC(=O)NC1CCCCC1 ?
DT40 TDP1 CPT: 26µM*; IL-1B inflam inh: inconclusive; 12-LOX inh: -1%; HT1080-NT tox: 2%; HT1080 IDH1KD tx: -15%; DT40 TDP1 no CPT: 23µM*

How did O=C(c1ccco1)N1CCC(c2nc(C3CCOCC3)no2)CC1 do in these assays?
12-LOX inh: 13%

Results for CC(C)CCNc1nc(C(=O)OCC(=O)NC(=O)NC(C)C)cs1 ?
12-LOX inh: -32%

How did FC(F)(F)c1cc(CCN2C(=S)NC[C@@H]2Cc2ccccc2)cc(C(F)(F)F)c1 do in these assays?
DT40 TDP1 CPT: inconclusive; IL-1B inflam inh: -11; 12-LOX inh: inconclusive; HT1080-NT tox: inconclusive; HT1080 IDH1KD tx: inconclusive; DT40 TDP1 no CPT: inconclusive

How did CCOC(=O)c1cnc2ccc(OCC)cc2c1NCCCN1CCOCC1 do in these assays?
DT40 TDP1 CPT: 18µM*; IL-1B inflam inh: -53*; 12-LOX inh: 5%; HT1080-NT tox: -1%; HT1080 IDH1KD tx: -5%; DT40 TDP1 no CPT: 18µM*

How did O=C(COC(=O)C1(c2ccccc2F)CCCC1)NCc1cccs1 do in these assays?
DT40 TDP1 CPT: inconclusive; IL-1B inflam inh: inconclusive; 12-LOX inh: 4%; HT1080-NT tox: -11%; HT1080 IDH1KD tx: -1%; DT40 TDP1 no CPT: 23µM*

How did CC(C)(C)OC(=O)[C@H](Cc1ccccc1)NC(=O)c1nc[nH]c1C(=O)N[C@@H](CCCCN)C(=O)OC(C)(C)C do in these assays?
DT40 TDP1 CPT: inconclusive; IL-1B inflam inh: -10; 12-LOX inh: -17%; HT1080-NT tox: 0%; HT1080 IDH1KD tx: 5%; DT40 TDP1 no CPT: 16µM*

How did O=C(NCC1Cn2cccc2C(=O)N1Cc1ccccc1)C1CCOCC1 (configuration not stated) do in these assays?
12-LOX inh: 12%

How did Nc1ncnc2c1[nH]c(=S)n2C1OC(CO)C(O)C1O (configuration not stated) do in these assays?
DT40 TDP1 CPT: 2%; DT40 TDP1 no CPT: 2%

What do the screens show for `CCCCCCSc1cc(-c2nc3cc(C)ccn3c2NC2CCCCC2)ccc1OC`?
DT40 TDP1 CPT: inconclusive; IL-1B inflam inh: -21; 12-LOX inh: -17%; HT1080-NT tox: 1%; HT1080 IDH1KD tx: 6%; DT40 TDP1 no CPT: 16µM*

How did Cc1nnc(N/N=C\c2ccc(-c3ccccc3[N+](=O)[O-])o2)n1N do in these assays?
DT40 TDP1 CPT: inconclusive; IL-1B inflam inh: 103; 12-LOX inh: 0%; HT1080-NT tox: 0%; HT1080 IDH1KD tx: -11%; DT40 TDP1 no CPT: inconclusive

How did CCSCCC(=O)Nc1ccc(Cl)c(C(=O)NC)c1 do in these assays?
12-LOX inh: 11%

What do the screens show for `CN(C)c1cc(O)c(C(=S)Nc2ccccc2)c(N(C)C)c1`?
DT40 TDP1 CPT: 16µM*; IL-1B inflam inh: 5; 12-LOX inh: -14%; HT1080-NT tox: -16%; HT1080 IDH1KD tx: -16%; DT40 TDP1 no CPT: inconclusive

Results for Cc1cc(NC(=O)Cc2ccccc2)c2ccccc2n1 ?
DT40 TDP1 CPT: 5.2µM*; IL-1B inflam inh: -22; 12-LOX inh: 3%; HT1080-NT tox: inconclusive; HT1080 IDH1KD tx: -11%; DT40 TDP1 no CPT: 2.6µM*

Results for Oc1ccc2ccccc2c1C=NNc1ccccn1 ?
DT40 TDP1 CPT: 3.3µM*; IL-1B inflam inh: 127; 12-LOX inh: -16%; HT1080-NT tox: inconclusive; HT1080 IDH1KD tx: inconclusive; DT40 TDP1 no CPT: 4.6µM*

How did CC1=CC(=O)C=C(C)C1=NOc1ccccc1[N+](=O)[O-] do in these assays?
DT40 TDP1 CPT: 1.3µM*; IL-1B inflam inh: inconclusive; 12-LOX inh: -20%; HT1080-NT tox: 3%; HT1080 IDH1KD tx: 14%; DT40 TDP1 no CPT: 2.1µM*

Results for COc1cc(/C=C(\C#N)c2ccccn2)ccc1OCC(=O)Nc1cccc(C(F)(F)F)c1 ?
DT40 TDP1 CPT: 1%; IL-1B inflam inh: -7; 12-LOX inh: 9%; HT1080-NT tox: -3%; HT1080 IDH1KD tx: -6%; DT40 TDP1 no CPT: -2%

Screens deposited in PubChem BioAssay by National Center for Advancing Translational Sciences (NCATS).
